Assay results: PubChem BioAssay AID1159580 (chemical genetic matrix, 2015)
Several values for one entry are separate records, joined by “and”; a condition that tells them apart may be missing. Equal values may be shown once. Screen size: about 5,500 compounds; about 2,000 (36%) were called active. Roughly 18% stayed inconclusive and do not appear here. Cut-off read from the data, not from the text of the source: active = normalized growth mostly below about 0.91 (no sharp cut-off); inconclusive = no clear call, values can overlap the other calls; inactive = mostly above about 0.92. This is one part of the list.

Assay: chemical genetic growth profiling, strain panel (AID 1159580);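 note: tested at 20 µM; growth read once vehicle control cultures reached saturation at 30 °C; 1 = growth at the plate median or of vehicle wells; lower values mean less growth of the strain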
Details: growth OD

Measured: normalized growth

CN(C)CCCN1c2ccccc2Sc2ccccc21
inactive: S. cerevisiae deletion strains, locus YJR075W, strain HOC1, hits give low values 0.995 and 1 | S. cerevisiae deletion strains, locus YKL009W, strain mrt4, hits give low values 1.02 | S. cerevisiae deletion strains, locus YKL068W, hits give low values 1.01 | S. cerevisiae deletion strains, locus YKL085W, strain MDH1 (second series), hits give low values 1 | S. cerevisiae deletion strains, locus YKL085W, strain MDH1, hits give low values 1 | S. cerevisiae deletion strains, locus YKL160W, strain elf1, hits give low values 1.04 | S. cerevisiae deletion strains, locus YKL190W, strain CNB1, hits give low values 1 | S. cerevisiae deletion strains, locus YKR001C, strain vps1, hits give low values 1.02 | S. cerevisiae deletion strains, locus YKR026C, strain gcn3, hits give low values 0.989 | S. cerevisiae deletion strains, locus YKR091W, strain srl3, hits give low values 0.984 | S. cerevisiae deletion strains, locus YLL001W, strain dnm1, hits give low values 0.978 | S. cerevisiae deletion strains, locus YLL026W, hits give low values 0.98 | S. cerevisiae deletion strains, locus YLL041C, strain sdh2, hits give low values 0.99 | S. cerevisiae deletion strains, locus YLR027C, strain aat2, hits give low values 0.999 | S. cerevisiae deletion strains, locus YLR039C, strain RIC1, hits give low values 1.19 | S. cerevisiae deletion strains, locus YLR058C, strain SHM2, hits give low values 1 | S. cerevisiae deletion strains, locus YLR102C, strain apc9, hits give low values 1.01 | S. cerevisiae deletion strains, locus YLR113W, strain HOG1, hits give low values 1.01 | S. cerevisiae deletion strains, locus YLR221C, strain rsa3, hits give low values 0.992 | S. cerevisiae deletion strains, locus YLR258W, strain gsy2, hits give low values 0.983 | S. cerevisiae deletion strains, locus YLR262C, strain YPT6 (second series), hits give low values 1.01 | S. cerevisiae deletion strains, locus YLR262C, strain YPT6, hits give low values 1.23 | S. cerevisiae deletion strains, locus YLR268W, strain sec22, hits give low values 1.01 | S. cerevisiae deletion strains, locus YLR320W, strain mms22, hits give low values 0.996 | S. cerevisiae deletion strains, locus YLR330W, strain CHS5, hits give low values 1.01 | S. cerevisiae deletion strains, locus YLR342W, strain FKS1 (second series), hits give low values 0.99 | S. cerevisiae deletion strains, locus YLR342W, strain FKS1, hits give low values 0.977 | S. cerevisiae deletion strains, locus YLR357W, strain rsc2, hits give low values 0.989 | S. cerevisiae deletion strains, locus YLR370C, strain arc18, hits give low values 1 | S. cerevisiae deletion strains, locus YLR371W, strain rom2, hits give low values 1.01 | S. cerevisiae deletion strains, locus YLR384C, strain iki3, hits give low values 0.997 | S. cerevisiae deletion strains, locus YLR418C, strain cdc73, hits give low values 0.988 | S. cerevisiae deletion strains, locus YML016C, strain PPZ1, hits give low values 1.01 | S. cerevisiae deletion strains, locus YML032C, strain rad52, hits give low values 1.01 | S. cerevisiae deletion strains, locus YML120C, strain ndi1, hits give low values 0.99 | S. cerevisiae deletion strains, locus YML124C, strain tub3, hits give low values 1.01 | S. cerevisiae deletion strains, locus YMR058W, strain fet3, hits give low values 0.982 | S. cerevisiae deletion strains, locus YMR078C, strain ctf18, hits give low values 1.01 | S. cerevisiae deletion strains, locus YMR125W, strain sto1, hits give low values 0.947 | S. cerevisiae deletion strains, locus YMR129W, hits give low values 1 | S. cerevisiae deletion strains, locus YMR205C, strain PFK2, hits give low values 1 | S. cerevisiae deletion strains, locus YMR223W, strain ubp8, hits give low values 0.999 | S. cerevisiae deletion strains, locus YMR231W, strain pep5, hits give low values 0.986 | S. cerevisiae deletion strains, locus YMR263W, strain SAP30, hits give low values 0.999 and 0.981 | S. cerevisiae deletion strains, locus YMR307W, strain GAS1, hits give low values 1.03 and 1.02 | S. cerevisiae deletion strains, locus YNL067W, strain RPL9B, hits give low values 0.988 | S. cerevisiae deletion strains, locus YNL071W, strain lat1, hits give low values 0.996 | S. cerevisiae deletion strains, locus YNL128W, strain TEP1, hits give low values 1.01 and 0.994 | S. cerevisiae deletion strains, locus YNL153C, strain GIM3, hits give low values 1.09 | S. cerevisiae deletion strains, locus YNL175C, strain NOP13, hits give low values 0.983 | S. cerevisiae deletion strains, locus YNL183C, strain NPR1, hits give low values 0.965 | S. cerevisiae deletion strains, locus YNL209W, strain ssb2, hits give low values 0.971 | S. cerevisiae deletion strains, locus YNL224C, strain SQS1, hits give low values 1.01 | S. cerevisiae deletion strains, locus YNL233W, strain BNI4, hits give low values 1.01 | S. cerevisiae deletion strains, locus YNL248C, strain rpa49, hits give low values 0.976 | S. cerevisiae deletion strains, locus YNL250W, strain rad50, hits give low values 1.01 | S. cerevisiae deletion strains, locus YNL271C, strain bni1, hits give low values 1.01 | S. cerevisiae deletion strains, locus YNL298W, strain CLA4, hits give low values 1 | S. cerevisiae deletion strains, locus YNL307C, strain MCK1, hits give low values 1.02 | S. cerevisiae deletion strains, locus YNL322C, strain KRE1 (second series), hits give low values 1.01 | S. cerevisiae deletion strains, locus YNL322C, strain KRE1, hits give low values 1 and 0.958 | S. cerevisiae deletion strains, locus YNR049C, strain mso1, hits give low values 0.996 | S. cerevisiae deletion strains, locus YNR052C, strain pop2, hits give low values 1.01 | S. cerevisiae deletion strains, locus YOL006C, strain TOP1, hits give low values 0.983 | S. cerevisiae deletion strains, locus YOL012C, strain htz1 0.964 | S. cerevisiae deletion strains, locus YOL147C, strain pex11, hits give low values 1.01 | S. cerevisiae deletion strains, locus YOR001W, strain rrp6, hits give low values 0.96 | S. cerevisiae deletion strains, locus YOR061W, strain CKA2, hits give low values 1.01 | S. cerevisiae deletion strains, locus YOR069W, strain VPS5, hits give low values 0.995 | S. cerevisiae deletion strains, locus YOR070C, strain gyp1, hits give low values 0.986 | S. cerevisiae deletion strains, locus YOR080W, strain dia2, hits give low values 1.01 | S. cerevisiae deletion strains, locus YOR083W, strain WHI5 (second series), hits give low values 0.98 | S. cerevisiae deletion strains, locus YOR083W, strain WHI5, hits give low values 0.971 | S. cerevisiae deletion strains, locus YOR106W, strain vam3, hits give low values 0.968 | S. cerevisiae deletion strains, locus YOR136W, strain idh2, hits give low values 1.02 | S. cerevisiae deletion strains, locus YOR144C, strain elg1, hits give low values 1.01 | S. cerevisiae deletion strains, locus YOR184W, strain ser1, hits give low values 1.08 | S. cerevisiae deletion strains, locus YOR231W, strain MKK1, hits give low values 0.986 | S. cerevisiae deletion strains, locus YOR265W, strain rbl2, hits give low values 1 | S. cerevisiae deletion strains, locus YOR270C, strain vph1, hits give low values 0.898 | S. cerevisiae deletion strains, locus YOR290C, strain snf2, hits give low values 1.01 | S. cerevisiae deletion strains, locus YOR316C, strain cot1, hits give low values 1.02 | S. cerevisiae deletion strains, locus YPL051W, strain arl3, hits give low values 1 | S. cerevisiae deletion strains, locus YPL055C, strain LGE1, hits give low values 1.01 | S. cerevisiae deletion strains, locus YPL078C, strain atp4, hits give low values 1.01 | S. cerevisiae deletion strains, locus YPL106C, strain sse1, hits give low values 0.999 | S. cerevisiae deletion strains, locus YPL240C, strain hsp82, hits give low values 0.985 | S. cerevisiae deletion strains, locus YPL241C, strain CIN2, hits give low values 0.999 | S. cerevisiae deletion strains, locus YPL256C, strain CLN2, hits give low values 1.01 | S. cerevisiae deletion strains, locus YPR119W, strain clb2, hits give low values 1 | S. cerevisiae deletion strains, locus YPR141C, strain kar3, hits give low values 1.01 | S. cerevisiae deletion strains, locus YPR163C, strain tif3, hits give low values 1.01 | S. cerevisiae deletion strains, locus YPR167C, strain met16, hits give low values 1.01 | S. cerevisiae deletion strains, strain wtn01, hits give low values 1.02 | S. cerevisiae strains, strain wild type, hits give low values 0.992
